This is an account of results in PubChem BioAssay.

The source made the active and inactive calls.

A short description of experiment [1]: A549 cell viability effects, profiling panel, calcein-AM fluorescence, 48 h, basal (AID 1162). Conditions: higher = more signal.
The nature of experiment [2]: adipocyte viability effects, profiling panel, cell-based, 3T3-L1 adipocytes, calcein-AM fluorescence, 48 h, basal (AID 1163). Conditions: 3T3-L1 adipocytes viability, higher = more signal.
A short description of experiment [3]: HepG2 cell viability effects, profiling panel, calcein-AM fluorescence, 48 h, basal (AID 1164). Conditions: higher = more signal.
Experiment [4] can be described thus: MM1S cell viability effects, profiling panel, calcein-AM fluorescence, 48 h, basal (AID 1165).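 Note: viability of MM1S multiple myeloma cells under basal unstimulated conditions.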 The conditions noted are these: higher = more signal.
The nature of experiment [5]: basal RPMI8226 viability, no added stimulus, profiling panel, cell-based, calcein-AM fluorescence, 48 h, PK04 Diversity Set (AID 1166).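 Note: cells grown under basal conditions without added stimulus.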 Conditions: RPMI8226 myeloma viability, higher = more signal.
Experiment [6] can be described thus: basal HepG2 mitochondrial membrane potential changes, profiling panel, cell-based, JC-1 fluorescence, 24 h, 100 nL compound (AID 1167). The conditions noted are these: higher = more signal.
A short description of experiment [7]: basal 3T3-L1 adipocyte mitochondrial potential changes, profiling panel, cell-based, JC-1 fluorescence, 3T3-L1 adipocytes, 24 h, 100 nL compound (AID 1168). The conditions noted are these: JC-1 mitochondrial fluorescence, higher = more signal, called active from +8 up or from −8 down.
A short description of experiment [8]: basal RPMI8226 mitochondrial membrane potential changes, profiling panel, cell-based, JC-1 fluorescence, 24 h, 100 nL compound (AID 1169). Conditions: RPMI8226 myeloma, JC-1 mitochondrial potential fluorescence, higher = more signal.
Experiment [9] in a line: basal MM1S mitochondrial membrane potential changes, profiling panel, cell-based, JC-1 fluorescence, 24 h, 100 nL compound (AID 1170). Conditions: higher = more signal.
The nature of experiment [10]: A549 lung cancer cell viability effects, profiling panel, resazurin fluorescence, 24 h, PK04 Diversity Set (AID 1171). The conditions noted are these: higher = more signal, called active from +8 up or from −8 down. On the technique in general: Alamar Blue is a resazurin reagent that responds to reducing activity.
Note: test concentration not given here.

In the case of `C=C(/C(=C/C[C@H](OC(C)=O)c1ccc(CO)o1)c1cnc2ccccc2c1)C(C)C`, the z-score in experiment [1] was -0.166; in experiment [2], 0.283; in experiment [3], -0.7; in experiment [4], -1.36; in [5], -1.47; in experiment [6], -1.36. Moreover, the z-score in [7] was -0.524 (inactive); in experiment [8], 0.867; in experiment [9] it was 0.246; in experiment [10] it was 0.643 (inactive).
On to `[N-]=[N+]=Nc1ccccc1C[C@@]1(C(=O)N2CCOCC2)N=C(c2ccc(OCCCO)cc2)O[C@@H]1c1ccccc1`, for which the z-score in [1] is 0.239; in [2], -0.231; in experiment [3], 1.01; in [4], -1.92; in experiment [5], -2.57; in experiment [6] it was 1.02. Also, the z-score in experiment [7] was 0.752 (inactive); in experiment [8] it was -1.23; in experiment [9], -0.324; in experiment [10] it was -1.07 (inactive).
Consider `COc1ccccc1CN1C(=O)c2ccccc2[C@](Cc2ccccc2I)(C(=O)O)[C@@H]1c1ccc(CO)cc1`, for which the z-score in experiment [1] was 1.14; in experiment [2] it was -1.03; in experiment [3], 0.235; in experiment [4] it was -0.616; in experiment [5], -1.7; in experiment [6], -0.199. Besides, the z-score in experiment [7] is -0.205 (inactive); in experiment [8], -0.151; in experiment [9], -0.177; in experiment [10], -0.17 (inactive).
Turning to `CCCC=C(CCC)[C@@H](NS(=O)(=O)c1ccc(C(F)(F)F)cc1)c1ccccc1`, the z-score was -0.511 in [1]; -0.217 in experiment [2]; -0.832 in experiment [3]; -0.266 in experiment [4]; -1.86 in experiment [5]; -4.98 in [6]. In addition, the z-score in experiment [7] is -0.61 (inactive); in [8], -0.519; in experiment [9], -1.51; in experiment [10], 0.221 (inactive).
`C=C[C@H]1C(C(=O)OCC)=CC[C@@H](c2ccccc2)N1S(=O)(=O)c1ccc(C)cc1`: the z-score in experiment [1] is -0.438; in experiment [2], -1.05; in [3], -0.708; in experiment [4] it was -0.465; in [5], -1.46; in [6], 5.08. Further, the z-score was -0.517 (inactive) in experiment [7], -0.309 in experiment [8], -1.21 in experiment [9] and 0.69 (inactive) in experiment [10].
As to `CCCC=C(CCC)[C@@H](NS(=O)(=O)CC12CCC(CC1=O)C2(C)C)c1ccc(C(=O)OC)cc1` (stereo not given in full), the z-score in experiment [1] was -0.672; in experiment [2], -0.316; in [3] it was -0.915; in experiment [4], 0.295; in experiment [5], -1.06; in [6], -2. Moreover, the z-score in [7] is 0.273 (inactive); in experiment [8], 0.7; in experiment [9] it was -1.46; in experiment [10], 0.252 (inactive).
As to `COc1cc2c(cc1O)C(c1ccc(CN3CCCC3)cc1)N(Cc1cc3c(cc1Br)OCO3)CC2` (stereo not given), the z-score was -0.717 in experiment [1]; -0.564 in [2]; -0.341 in [3]; -3.17 in experiment [4]; 0.173 in [5]; 1.21 in experiment [6]. Further, the z-score in experiment [7] is 0.144 (inactive); in [8], -0.398; in experiment [9], -1.29; in experiment [10] it was 0.694 (inactive).
With `CC(C)NC(=O)[C@@]1(c2ccc([N+](=O)[O-])cc2)CC(=O)N(C2CCCCC2)[C@@H]1c1ccc(CO)cc1`, the z-score in [1] is -0.68; in experiment [2] it was -0.773; in experiment [3], -0.297; in experiment [4], -0.0629; in [5], -0.402; in [6] it was 1.46. The z-score in experiment [7] is 1.4 (inactive); in experiment [8], 0.172; in [9], -0.123; in experiment [10], 1.38 (inactive).
`CC(C)NC(=O)[C@@]1(C)c2ccccc2C(=O)N(Cc2ccc(OC(F)(F)F)cc2)[C@H]1c1ccc(CO)cc1`: the z-score was -0.692 in experiment [1]; 1.08 in experiment [2]; 0.0903 in experiment [3]; -0.0831 in [4]; -0.676 in experiment [5]; 2.05 in experiment [6]. The z-score is -0.682 (inactive) in [7], -0.547 in [8], -1.67 in experiment [9] and -0.0752 (inactive) in [10].
In the case of `COC(=O)C1=CC(CCCO)=CC(c2cccs2)N(C)C=C1C(=O)OC` (stereo not given), the z-score was -0.253 in [1]; 0.483 in [2]; -0.818 in experiment [3]; 0.347 in experiment [4]; 0.959 in experiment [5]; -0.386 in experiment [6]. Further, the z-score was -0.195 (inactive) in [7], -0.294 in [8], 0.549 in [9] and -0.28 (inactive) in experiment [10].
With `CCCNC(=O)[C@@H]1c2ccccc2C(=O)N(Cc2ccc(OC(F)(F)F)cc2)[C@H]1c1ccc(CO)cc1`, the z-score in experiment [1] is 1.17; in [2], 0.385; in [3] it was 2.08; in experiment [4], 0.157; in experiment [5] it was 0.485; in experiment [6], 3.22. The z-score in experiment [7] is 1.22 (inactive); in experiment [8], 0.432; in experiment [9], 0.129; in [10], 0.285 (inactive).
On to `CC(CO)N1C(=O)[C@@H]2[C@H]3C(=O)OCC=C[C@H]3OC23C=CCN(Cn2nnc4ccccc42)C(=O)[C@@H]13` (stereo not given in full), for which the z-score in [1] is -0.671; in experiment [2] it was -0.948; in experiment [3], -0.907; in experiment [4], 0.07; in [5], -0.637; in experiment [6] it was -1.23. The z-score in experiment [7] is -0.529 (inactive); in [8], 0.241; in experiment [9] it was -0.226; in [10] it was -0.382 (inactive).
Consider `O[C@@H](Cc1ccccc1)[C@@H](/C=C/C1CC1)N(CC#Cc1ccccc1)Cc1ccccc1Br`, for which the z-score was -0.049 in [1]; -0.667 in [2]; -0.258 in [3]; 0.0144 in [4]; -0.353 in [5]; -1.79 in experiment [6]. Also, the z-score in experiment [7] is -0.344 (inactive); in [8] it was -0.44; in experiment [9], -0.571; in [10], 1.62 (inactive).
With `CN(C)C(=O)[C@@]1(Cc2ccccc2)N=C(c2ccc(OCCCO)cc2)O[C@H]1c1ccccc1`, the z-score in experiment [1] was -0.518; in [2], 0.208; in experiment [3] it was 0.64; in experiment [4], -0.918; in [5] it was -3.24; in experiment [6], 0.285. The z-score in experiment [7] was 0.708 (inactive); in [8], -0.0484; in experiment [9], -0.303; in experiment [10], 1.18 (inactive).
Turning to `CC(C)(C)OC(=O)CC[C@@]1(C(=O)NCC(O)CO)N=C(c2ccc(OCCCO)cc2)O[C@@H]1c1ccccc1CN=[N+]=[N-]` (stereo not given in full), the z-score was 1.25 in experiment [1]; 0.478 in experiment [2]; -0.0162 in experiment [3]; -0.217 in experiment [4]; -0.34 in experiment [5]; 0.0542 in experiment [6]. Further, the z-score is 0.0122 (inactive) in [7], -0.418 in experiment [8], 1.12 in experiment [9] and 0.0255 (inactive) in experiment [10].
With `C=CC[C@]1(C(=O)N2CCOCC2)COC(c2ccc(OCCCO)cc2)=N1`, the z-score is -0.559 in [1]; 0.147 in experiment [2]; -0.814 in experiment [3]; -0.405 in experiment [4]; -1.21 in experiment [5]; -0.658 in experiment [6]. Further, the z-score in experiment [7] was -0.142 (inactive); in [8], 0.846; in experiment [9], -0.422; in [10], 1.47 (inactive).
Regarding `CC1CC/C=C\[C@H]2OC34C=CCN(Cc5ccccc5)C(=O)[C@H]3N(C(CO)C(C)C)C(=O)[C@@H]4C2C(=O)O1` (stereo not given in full), the z-score is 0.743 in [1]; 0.493 in [2]; 0.539 in experiment [3]; 0.947 in [4]; 0.847 in experiment [5]; -0.213 in experiment [6]. The z-score was 0.000812 (inactive) in [7], -0.795 in experiment [8], -0.0133 in experiment [9] and 0.0401 (inactive) in [10].
